Drawing on PubChem BioAssay (EPA / NIEHS), this text covers outcome and AC50 for three compounds.

Conditions in all cases: mRNA level, 48 h; actives raise or lower the signal
Read-out in experiment [1]: JUN Transcription Factor, JUN (gene 3725)
As to the kind of experiment: LTEA_HepaRG_JUN: Life Technologies and Expression Analysis (LTEA) Assay for JUN Transcription Factor using HepaRG (AID 2283513). The procedure, abridged: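 mRNA measured by TaqMan qRT-PCR after 48 h chemical exposure of HepaRG cultures; normalization to three housekeeping genes. Duplicate eight-point half-log curves from 100 uM in 0.5% DMSO; gain or loss fitted against DMSO baseline.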

Read-out in experiment [2]: Lipase C (LIPC), LIPC (gene 3990)
As to the kind of experiment: LTEA_HepaRG_LIPC: Life Technologies and Expression Analysis (LTEA) Assay for Lipase C (LIPC) using HepaRG (AID 2283514). The procedure, abridged: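 In this multiplexed gene-expression screen, human HepaRG cultures received test chemicals for 48 h across eight concentrations with 100 uM highest, in duplicate. Values reflect LIPC mRNA induction or suppression versus DMSO vehicle, from normalized qRT-PCR.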

Read-out in experiment [3]: Lipoprotein lipase (LPL), LPL (gene 4023)
As to the kind of experiment: LTEA_HepaRG_LPL: Life Technologies and Expression Analysis (LTEA) Assay for Lipoprotein lipase (LPL) using HepaRG (AID 2283515). The procedure, abridged:
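Concentration-response testing used half-log steps from 100 uM in 0.5% DMSO on human HepaRG cells, 48 h, duplicate wells. Phenobarbital 1 mM served as induction control; LPL mRNA was normalized to ACTB, GAPDH, POLR2A.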

Read-out in experiment [4]: MicroRNA 122 (MIR122), gene 406906
Briefly: LTEA_HepaRG_MIR122: Life Technologies and Expression Analysis (LTEA) Assay for MicroRNA 122 (MIR122) using HepaRG (AID 2283516). Note: the transcript read is the microRNA miR-122. In a few lines:
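Expression measured by microfluidic qRT-PCR with three housekeeping genes for normalisation, after 48 h treatment of HepaRG cultures. Eight concentrations (top 100 uM, half-log steps, 0.5% DMSO vehicle) in duplicate; gain or loss fitted relative to vehicle.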

Read-out in experiment [5]: matrix metalloproteinase-10 (MMP10), MMP10 (gene 4319)
As to the kind of experiment: LTEA_HepaRG_MMP10: Life Technologies and Expression Analysis (LTEA) Assay for matrix metalloproteinase-10 (MMP10) using HepaRG (AID 2283517). The procedure, abridged: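 In differentiated HepaRG cultures kept in 0.5% DMSO, test chemicals act for 48 h over an eight-point range with a top dose of 100 uM. Expression is then quantified by TaqMan RT-PCR against ACTB, GAPDH and POLR2A.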

Read-out in a further experiment: MYC, MYC (gene 4609)
As to the kind of experiment: LTEA_HepaRG_MYC: Life Technologies and Expression Analysis (LTEA) Assay for MYC using HepaRG (AID 2283518). In a few lines:
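MYC transcript changes, up or down relative to 0.5% DMSO, from TaqMan qRT-PCR normalized to three housekeeping genes. Human HepaRG cultures received chemicals for 48 h at eight half-log concentrations up to 100 uM, in duplicate.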

Read-out in experiment [6]: matrix metalloproteinase-3 (MMP3), MMP3 (gene 4314)
Briefly: LTEA_HepaRG_MMP3: Life Technologies and Expression Analysis (LTEA) Assay for matrix metalloproteinase-3 (MMP3) using HepaRG (AID 2283519). In a few lines:
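Human liver HepaRG cultures received chemicals (top concentration 100 uM, 0.5% DMSO) for 48 h in duplicate. MMP3 mRNA induction or loss was then assessed via TaqMan qRT-PCR with housekeeping-gene normalisation.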

Read-out in experiment [7]: Paternally Expressed 10 (PEG10), PEG10 (gene 23089)
Briefly: LTEA_HepaRG_PEG10: Life Technologies and Expression Analysis (LTEA) Assay for Paternally Expressed 10 (PEG10) using HepaRG (AID 2283520).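 For AC50: PEG10 transcript by qRT-PCR normalised to ACTB GAPDH and POLR2A.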 The procedure, abridged:
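PEG10 transcript measured by Fluidigm qRT-PCR, normalized to three housekeeping genes, in HepaRG cells treated 48 h (highest 100 uM, half-log steps, 0.5% DMSO vehicle). Cells plated 48 h before switching to serum-free induction medium.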

Read-out in experiment [8]: Nuclear factor NF-kappa-B p105 subunit (Homo sapiens) (UniProt P19838)
Briefly: LTEA_HepaRG_NFKB1: Life Technologies and Expression Analysis (LTEA) Assay for Nuclear Factor Kappa B Subunit 1 (NFKB1) using HepaRG (AID 2283521).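 Note: TaqMan qRT-PCR transcript normalised to ACTB GAPDH and POLR2A housekeeping genes.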 The procedure, abridged:
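Differentiated human HepaRG cells in serum-free induction medium with 0.5% DMSO were exposed for 48 h to eight half-log concentrations, top 100 uM, in duplicate. NFKB1 mRNA measured by Fluidigm TaqMan qRT-PCR, normalised to ACTB, GAPDH and POLR2A; bidirectional fit versus DMSO.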

Read-out in experiment [9]: Protein phosphatase 2A (PPP2R4), PTPA (gene 5524)
As to the kind of experiment: LTEA_HepaRG_PPP2R4: Life Technologies and Expression Analysis (LTEA) Assay for Protein phosphatase 2A (PPP2R4) using HepaRG (AID 2283522). The procedure, abridged:
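Expression was quantified by Fluidigm qRT-PCR normalised to three housekeeping genes after 48 h treatment. Human HepaRG cells received an 8-point series from 100 µM downward by half-logs, in duplicate with 0.5% DMSO vehicle and 1 mM phenobarbital as induction control.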

Read-out in experiment [10]: Phosphatase and tensin (PTEN), PTEN (gene 5728)
As to the kind of experiment: LTEA_HepaRG_PTEN: Life Technologies and Expression Analysis (LTEA) Assay for Phosphatase and tensin (PTEN) using HepaRG (AID 2283523). The procedure, abridged: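 Expression of PTEN is quantified in the human liver line HepaRG following two days of dosing (top concentration 100 uM, half-log dilutions, 0.5% DMSO). Values derive from bidirectional curve fitting relative to DMSO controls.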

Read-out in experiment [11]: solute carrier (SLC22A1), SLC22A1 (gene 6580)
Briefly: LTEA_HepaRG_SLC22A1: Life Technologies and Expression Analysis (LTEA) Assay for solute carrier (SLC22A1) using HepaRG (AID 2283524).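 Note: TaqMan qRT-PCR normalized to ACTB GAPDH and POLR2A housekeeping genes.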 In a few lines: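 Transcript induction or suppression of SLC22A1 in human HepaRG cultures is scored after 48 h chemical treatment, with DMSO (0.5%) as baseline for bidirectional fitting. Concentrations span eight half-log points topping at 100 uM.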

Read-out in experiment [12]: Pyruvate Dehydrogenase Kinase 4 (PDK4), PDK4 (gene 5166)
As to the kind of experiment: LTEA_HepaRG_PDK4: Life Technologies and Expression Analysis (LTEA) Assay for Pyruvate Dehydrogenase Kinase 4 (PDK4) using HepaRG (AID 2283525). The procedure, abridged: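 Eight-point, half-log concentration series (max 100 uM, 0.5% DMSO) applied to differentiated HepaRG cells for 48 h in duplicate. Endpoint: PDK4 mRNA induction or repression by qRT-PCR against DMSO baseline.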

Read-out in experiment [13]: NAD(P)H dehydrogenase [quinone] 1 (NQO1), NQO1 (gene 1728)
As to the kind of experiment: LTEA_HepaRG_NQO1: Life Technologies and Expression Analysis (LTEA) Assay for NAD(P)H dehydrogenase [quinone] 1 (NQO1) using HepaRG (AID 2283526). The procedure, abridged: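 NQO1 transcript induction or loss measured by TaqMan qRT-PCR, referenced to three housekeeping genes and fitted bidirectionally against 0.5% DMSO. HepaRG cultures exposed 48 h, duplicate, eight-point half-log series, top 100 uM.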

Read-out in experiment [14]: Nuclear factor erythroid 2-related factor 2 (Homo sapiens) (UniProt Q16236)
Briefly: LTEA_HepaRG_NFE2L2: Life Technologies and Expression Analysis (LTEA) Assay for Nuclear factor erythroid 2-related factor 2 (NFE2L2) Transcription Factor using HepaRG (AID 2283527).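 For outcome: TaqMan qRT-PCR transcript level normalised to ACTB GAPDH and POLR2A housekeeping genes.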 In a few lines:
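Human liver HepaRG line treated in duplicate for 48 h with an eight-point series topping at 100 uM. Gene expression of NFE2L2 by qRT-PCR, bidirectionally fitted against the vehicle control.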

Read-out in experiment [15]: succinate dehydrogenase complex iron sulfur subunit B (SDHB), SDHB (gene 6390)
Briefly: LTEA_HepaRG_SDHB: Life Technologies and Expression Analysis (LTEA) Assay for succinate dehydrogenase complex iron sulfur subunit B (SDHB) using HepaRG (AID 2283528). In a few lines:
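HepaRG cells (~100,000/well, plated 48 h) exposed in duplicate for 48 h in serum-free induction medium to 8-point half-log series from 100 uM in 0.5% DMSO; mRNA by qRT-PCR normalised to ACTB, GAPDH, POLR2A; bidirectional fit versus DMSO.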

Read-out in experiment [16]: Signal transducer and activator of transcription 3 (Homo sapiens) (UniProt P40763)
As to the kind of experiment: LTEA_HepaRG_STAT3: Life Technologies and Expression Analysis (LTEA) Assay for Signal transducer and activator of transcription (STAT3) using HepaRG (AID 2283529). The procedure, abridged: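 In this transcriptional endpoint, HepaRG cultures receive test chemicals at up to 100 uM for 48 h, tested in duplicate. STAT3 mRNA is normalized to ACTB, GAPDH and POLR2A.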

Read-out in experiment [17]: solute carrier (SLCO1B1), SLCO1B1 (gene 10599)
Briefly: LTEA_HepaRG_SLCO1B1: Life Technologies and Expression Analysis (LTEA) Assay for solute carrier (SLCO1B1) using HepaRG (AID 2283530). In a few lines: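 SLCO1B1 transcript levels were quantified by TaqMan qRT-PCR using three housekeeping genes for normalization. This followed 48 h chemical exposure (100 uM top, half-log, 8 points, 0.5% DMSO) of HepaRG liver cells, with gain or loss fitted relative to DMSO.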

Read-out in experiment [18]: sulfotransferase 2A1 (SULT2A1), SULT2A1 (gene 6822)
As to the kind of experiment: LTEA_HepaRG_SULT2A1: Life Technologies and Expression Analysis (LTEA) Assay for sulfotransferase 2A1 (SULT2A1) using HepaRG (AID 2283531). The procedure, abridged: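 Expression change of SULT2A1, by qRT-PCR with three housekeeping-gene normalization, was scored bidirectionally versus DMSO. Cells: differentiated HepaRG, dosed in duplicate for 48 h across 8 points, highest 100 µM, half-log dilution, 0.5% DMSO.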

Read-out in experiment [19]: Transforming Growth Factor (TGFA), TGFA (gene 7039)
Briefly: LTEA_HepaRG_TGFA: Life Technologies and Expression Analysis (LTEA) Assay for Transforming Growth Factor (TGFA) using HepaRG (AID 2283532). In a few lines:
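Gene expression of TGFA was quantified by qRT-PCR after human HepaRG cells were treated for 48 h with test chemicals (eight concentrations, highest 100 uM, 0.5% DMSO). Activity in either direction was fitted relative to DMSO.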

The source made the active and inactive calls. Rule for the calls: active = hit-call score of the fitted dose curve at least 0.9, where 1 is the maximum; inactive = score below 0.9.

Signal transducer and activator of transcription 3 (Homo sapiens), sequence (P40763 whole entry, looked up): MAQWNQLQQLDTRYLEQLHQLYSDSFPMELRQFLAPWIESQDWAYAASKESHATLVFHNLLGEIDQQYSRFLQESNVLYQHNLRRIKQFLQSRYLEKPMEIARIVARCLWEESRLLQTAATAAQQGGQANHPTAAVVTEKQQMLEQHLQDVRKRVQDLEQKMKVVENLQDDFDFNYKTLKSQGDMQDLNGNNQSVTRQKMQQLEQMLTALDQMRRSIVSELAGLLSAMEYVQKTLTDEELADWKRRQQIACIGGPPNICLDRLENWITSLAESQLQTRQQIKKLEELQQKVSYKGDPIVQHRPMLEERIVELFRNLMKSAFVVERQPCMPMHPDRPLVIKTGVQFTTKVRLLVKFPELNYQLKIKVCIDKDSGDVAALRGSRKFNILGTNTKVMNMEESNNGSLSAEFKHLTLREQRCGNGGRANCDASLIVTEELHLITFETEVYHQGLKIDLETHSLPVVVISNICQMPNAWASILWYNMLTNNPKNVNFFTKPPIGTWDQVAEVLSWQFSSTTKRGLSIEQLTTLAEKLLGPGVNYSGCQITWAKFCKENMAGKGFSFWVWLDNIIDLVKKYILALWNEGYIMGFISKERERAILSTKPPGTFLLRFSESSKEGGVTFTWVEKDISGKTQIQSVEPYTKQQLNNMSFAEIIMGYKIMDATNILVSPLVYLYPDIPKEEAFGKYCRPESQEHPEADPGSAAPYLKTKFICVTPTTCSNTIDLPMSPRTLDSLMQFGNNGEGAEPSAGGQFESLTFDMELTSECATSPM
Nuclear factor erythroid 2-related factor 2 (Homo sapiens), sequence (Q16236 whole entry, looked up): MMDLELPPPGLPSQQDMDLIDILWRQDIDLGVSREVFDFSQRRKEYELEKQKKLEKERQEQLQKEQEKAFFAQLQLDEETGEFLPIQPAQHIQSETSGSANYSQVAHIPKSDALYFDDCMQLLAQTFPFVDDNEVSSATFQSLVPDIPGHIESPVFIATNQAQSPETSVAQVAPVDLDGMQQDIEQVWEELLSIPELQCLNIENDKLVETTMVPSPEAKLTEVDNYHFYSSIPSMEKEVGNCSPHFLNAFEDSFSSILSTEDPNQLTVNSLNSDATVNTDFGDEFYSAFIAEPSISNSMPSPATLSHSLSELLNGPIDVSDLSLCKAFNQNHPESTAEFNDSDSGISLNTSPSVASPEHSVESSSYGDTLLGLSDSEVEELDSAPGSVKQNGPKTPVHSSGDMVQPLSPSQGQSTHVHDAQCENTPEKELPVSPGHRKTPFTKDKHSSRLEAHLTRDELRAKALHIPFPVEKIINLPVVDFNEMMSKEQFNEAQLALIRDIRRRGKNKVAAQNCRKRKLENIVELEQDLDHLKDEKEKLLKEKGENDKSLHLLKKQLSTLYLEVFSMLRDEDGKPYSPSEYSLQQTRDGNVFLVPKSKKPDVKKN
Nuclear factor NF-kappa-B p105 subunit (Homo sapiens), sequence (P19838 whole entry, looked up): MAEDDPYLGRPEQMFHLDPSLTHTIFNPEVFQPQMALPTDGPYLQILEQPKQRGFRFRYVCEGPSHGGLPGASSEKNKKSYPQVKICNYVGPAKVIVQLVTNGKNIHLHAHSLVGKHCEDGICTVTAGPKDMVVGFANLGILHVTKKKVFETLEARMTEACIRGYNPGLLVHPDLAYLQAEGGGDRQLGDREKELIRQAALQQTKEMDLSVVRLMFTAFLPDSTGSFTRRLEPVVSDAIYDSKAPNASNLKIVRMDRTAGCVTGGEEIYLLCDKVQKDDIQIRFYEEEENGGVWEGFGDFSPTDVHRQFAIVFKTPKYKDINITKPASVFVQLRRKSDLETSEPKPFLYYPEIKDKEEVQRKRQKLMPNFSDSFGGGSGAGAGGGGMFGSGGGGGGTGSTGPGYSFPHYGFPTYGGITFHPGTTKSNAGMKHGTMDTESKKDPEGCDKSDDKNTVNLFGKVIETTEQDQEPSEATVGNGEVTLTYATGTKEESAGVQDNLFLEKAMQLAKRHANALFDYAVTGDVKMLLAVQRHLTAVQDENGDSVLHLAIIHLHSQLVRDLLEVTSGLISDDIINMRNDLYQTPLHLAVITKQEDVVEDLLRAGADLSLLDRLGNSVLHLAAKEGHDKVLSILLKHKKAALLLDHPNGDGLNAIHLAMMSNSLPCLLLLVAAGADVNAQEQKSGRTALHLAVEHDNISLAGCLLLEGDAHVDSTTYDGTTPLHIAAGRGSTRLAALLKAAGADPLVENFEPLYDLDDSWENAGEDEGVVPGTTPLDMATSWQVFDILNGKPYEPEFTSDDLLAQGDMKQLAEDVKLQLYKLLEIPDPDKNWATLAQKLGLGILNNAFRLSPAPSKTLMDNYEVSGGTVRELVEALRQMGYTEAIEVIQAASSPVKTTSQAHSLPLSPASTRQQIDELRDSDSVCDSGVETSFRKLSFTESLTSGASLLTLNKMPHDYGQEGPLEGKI

As to `O=C(Nc1ccccc1)Nc1cnns1`, the outcome in [1], in experiment [5], in experiment [8], in experiment [9], in experiment [10] and in experiment [13] was inactive. The compound was classed as inactive in [14], in [15], in experiment [16] and in [19]. The AC50 in [2] was 76.9 µM (active); in experiment [3] it was 81.5 µM (active); in [4] it was 69.2 µM (active); with MYC, MYC (gene 4609), 87.7 µM (active); in experiment [6], 91.2 µM (active); in experiment [7], 61.5 µM (active). For the same compound, the AC50 in [11] is 70 µM (active); in experiment [12], 62.4 µM (active); in experiment [17] it was 74.2 µM (active); in [18], 50 µM (active).
On to `CC(C)(C)C(O)/C(=C\c1ccc(Cl)cc1Cl)n1cncn1` (stereo not drawn), for which the AC50 was 72.7 µM (active) in [1]; 21.5 µM (active) in [2]; 12.4 µM (active) in [3]; 62.5 µM (active) in experiment [7]; 85.9 µM (active) in [9]; 79.1 µM (active) in experiment [10]. Besides, the AC50 in [11] was 21 µM (active); in [12], 29.4 µM (active); in experiment [14], 75.3 µM (active); in experiment [17], 69 µM (active); in experiment [18] it was 35.2 µM (active). Moreover, the outcome in [4] is “inactive”; in experiment [5], “inactive”; with MYC, MYC (gene 4609) it was “inactive”; in experiment [6], “inactive”; in [13], “inactive”; in [15] it was “inactive”. The outcome in experiment [16] and in [19] was inactive.
Turning to `N#Cc1c(Cl)c(Cl)c(Cl)c(C#N)c1Cl`, the outcome in experiment [1], in [7], in experiment [9], in [13], in experiment [14] and in [15] was inactive. The compound was called inactive in experiment [16], in [17], in experiment [18] and in [19]. In addition, the AC50 in experiment [2] is 50 µM (active); in experiment [3], 18 µM (active); in experiment [4], 90.9 µM (active); in experiment [5], 15.6 µM (active); in the experiment with MYC, MYC (gene 4609) it was 50 µM (active); in experiment [6], 21 µM (active). The AC50 in experiment [10] was 68.7 µM (active); in [11] it was 61.5 µM (active); in experiment [12] it was 75.6 µM (active).
